Screening results deposited in PubChem by National Center for Advancing Translational Sciences (NCATS).
In the library only some 8.9% were active in any assay of this set; here they are far more common.
SW480 rerep: DNA re-replication induction in SW480 cells; SW480 DNA re-replication, Hoechst DNA content imaging, 48 h; Potency, µM (top dose mostly 46.1 µM), actives largely listed as activators; hit rate 1.8% among 340,000; AID 624297; also: nearly all actives have a fitted effect of over 55% in size
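Per well, 250 cells were exposed to pinned compound for 48 hr. Nuclear DNA was visualised with Hoechst (40 min, 37 C) and total object intensity recorded by fluorescence scanning.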
DRD3 agonist: activates the human D3 dopamine receptor | max activation, % | hit rate 0.58% among 410,000 | D3R DiscoveRx beta-arrestin cells, luminescence, 90 min | AID 652048 | P35462; in the data active = max activation above about 30%
Target sequence (P35462 whole entry, looked up): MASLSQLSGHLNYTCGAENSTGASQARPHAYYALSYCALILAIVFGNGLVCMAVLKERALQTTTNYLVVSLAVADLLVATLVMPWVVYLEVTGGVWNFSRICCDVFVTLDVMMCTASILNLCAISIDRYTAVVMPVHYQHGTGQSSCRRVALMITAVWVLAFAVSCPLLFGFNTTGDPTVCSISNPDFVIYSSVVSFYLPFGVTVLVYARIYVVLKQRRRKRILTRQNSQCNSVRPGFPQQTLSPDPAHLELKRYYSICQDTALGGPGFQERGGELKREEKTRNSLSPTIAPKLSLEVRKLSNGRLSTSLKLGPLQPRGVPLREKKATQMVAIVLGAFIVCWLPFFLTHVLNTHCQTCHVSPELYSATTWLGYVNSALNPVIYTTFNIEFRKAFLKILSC
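Agonist-mode cell screen: cells plated at 1500/well and incubated overnight at 37 °C, then exposed to library compounds for 90 min at 37 °C. Detection reagent was added for 30–60 min at room temperature, and luminescence was read.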
KB-V1 cytotox: kills drug-selected multidrug resistant KB-V1 cells; KB-V1 MDR cells viability, CellTiter-Glo, 72 h; Potency, µM (highest dose often 46.1 µM), usual class: cytotoxic; hit rate 3.4% among 400,000; AID 1347076; also: nearly all actives have a fitted effect of over 60% in size
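Cells of the MDR subline KB-V1 are plated, dosed with compound at multiple concentrations, and incubated 72 h at 37 degrees C; CellTiter-Glo is then added and luminescence read after 10 min.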
MCF10A rereplic: inducers of DNA re-replication in MCF 10A breast cells. MCF 10A DNA re-replication, Hoechst nuclear intensity, 48 h. Potency, µM (doses to about 46.1 µM), most hits filed as activators. hit rate 2.9% among 350,000; also: nearly all actives have a fitted effect of over 50% in size
D3 antag: blocks the human D3 dopamine receptor. P35462. D3R cells, DiscoveRx beta-arrestin luminescence, antagonist mode; active compounds read low. max response, negative = inhibition, %. hit rate 2.5% among 360,000; in the data active = max response below about -50%; inconclusive = no clear call, values can overlap the other calls
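Cells expressing the human receptor were seeded at 1500 cells/well, incubated overnight at 37 degrees C in 5% CO2, then exposed to library compounds with dopamine controls for 90 minutes at 37 degrees C before luminescent detection.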
KB-3-1 tox: kills parental KB-3-1 adenocarcinoma cells. KB-3-1 viability, CellTiter-Glo ATP luminescence, 72 h. hit rate 1.4% among 400,000. Potency, µM (series often up to 46.1 µM), hits mostly cytotoxic; also: nearly all actives have a fitted effect of over 60% in size
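Here the drug-naive KB-3-1 line serves as comparator for MDR sub-line selectivity; cells received compound titrations, 72 h at 37 °C, then CellTiter-Glo readout.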
Hits are given with their value; . = inactive; ? = inconclusive; / = not tested or not shown; [ ] = remark or other dose. Unless noted, calls follow the shape of the dose curve; as a rule, active = well fitted curve in the direction sought with a large enough effect; inconclusive = small, poorly fitted or top-dose-only effect, or another doubt; inactive = no such curve, though single readings can be large; an effect the other way counts as inactive or inconclusive.

SMILES | SW480 rerep | DRD3 agonist | KB-V1 cytotox | MCF10A rereplic | D3 antag | KB-3-1 tox
COc1cccc(C(NC(C)=O)c2nc(-c3ccncc3)cs2)c1 (centres undefined) | / | . | . | / | . | .
CCCCOc1ccc(CC(=O)N(C)O)cc1 | / | / | . | / | / | ?
Cc1ccc(-c2nc3ccccc3c(=O)n2NC(=O)c2cccs2)cc1 | . | . | . | . | -51 | .
Cc1ccc(S(=O)(=O)NC(Cc2ccccc2)C(=O)NN)cc1 (centres undefined) | ? | . | . | . | . | .
CN(C)c1ccc(/C=C/C(=O)c2ccc(O)cc2)cc1 | 18µM | . | . | ? | . | ?
CC(NCC(O)COc1ccc2ccccc2c1)c1ccccc1 (centres undefined) | 23µM | . | ? | ? | . | ?
CCOc1cc(Br)c(C=O)cc1OCC | 13µM | . | . | ? | . | ?
COc1ccc(-c2ccc3c(N)c(C(=O)Nc4ccc(C(F)(F)F)cc4)sc3n2)cc1OC | / | . | / | / | / | /
COc1cc(/C=N/N2C(=O)C3C4c5ccccc5C(c5ccccc54)C3C2=O)ccc1O (centres undefined) | . | . | 10.3µM | . | . | .
O=c1ccn([C@@H]2O[C@H](CNCC3=Cc4cc(O)ccc4OC3)[C@@H](O)[C@H]2O)c(=O)[nH]1 | . | 55 | . | . | . | .
CCOc1ccc(CNC(=O)CSc2nnc(C)c3c(C)n(-c4ccccc4)nc23)cc1 | / | . | . | / | / | .
COc1cc(OC)cc(-c2nc3nc(C)c(CCC(=O)Nc4ccc(Cl)cc4)c(C)n3n2)c1 | / | . | . | / | / | .
CCCCNC(=O)c1ccc(Cn2c(=S)[nH]c3c([nH]c4ccc(OC)cc43)c2=O)cc1 | ? | . | . | 16µM | -65 | ?
C=CCC(Nc1ccccc1)C12C=CC(O1)C(C(=O)OC)=C2C(=O)OC (centres undefined) | ? | . | ? | 13µM | -78 | 18µM
Cc1nc(-c2ccccn2)sc1C(=O)Nc1ccc(F)cc1F | . | . | 10.3µM | . | . | .
Cc1ccc(Cl)cc1N1CCN(c2nc3ccc(C(=O)c4ccccc4)cc3n3cnnc23)CC1 | / | . | . | / | / | .
O=C(NCc1ccccc1CN1CCCC1)c1ccc(S(=O)(=O)Nc2ccccc2)cc1 | / | . | ? | / | -58.6 | .
CCCS(=O)(=O)c1c(S(=O)(=O)CCC)c2cc(CC)ccn2c1C(=O)c1ccc(OC)cc1 | / | . | . | / | / | .
O=C(N/N=C/c1ccc(N2CCOCC2)cc1)c1cccs1 | 6.5µM | . | . | . | . | .
CCN1CCN(C(c2ccc(F)cc2)c2sc3nc(-c4ccco4)nn3c2O)CC1 (centres undefined) | / | . | . | / | / | .
COc1ccccc1CNS(=O)(=O)c1cc(C(=O)N(C)Cc2cccnc2)c(Cl)cc1Cl | . | . | 5.17µM | . | . | ?
CCc1nc2ccc(C(=O)NC(C)(C)C)cn2c1N(CC)Cc1cccc(Br)c1 | / | . | 21µM | / | . | ?
Nc1nc(=S)c2snnc2[nH]1 | / | / | . | / | / | .
O=C(Nc1ccncc1)c1cccc(S(=O)(=O)N2CCc3ccccc32)c1 | ? | . | ? | . | . | ?
CN(/N=C/c1ccc(Br)o1)C1=NS(=O)(=O)c2ccccc21 | ? | . | . | 23µM | . | .
SMILES | SW480 rerep | DRD3 agonist | KB-V1 cytotox | MCF10A rereplic | D3 antag | KB-3-1 tox
CCCCCOC(=O)c1cc(=O)[nH]c2ccccc12 | . | . | 2.3µM | ? | . | 8.2µM
COC(=O)c1ccc(C2Nc3c(C)cccc3-c3cc(C)nn32)cc1 (centres undefined) | / | . | ? | / | / | ?
COc1ccc(C(=O)N2CCCC(N3CCN(c4ccccc4OC)CC3)C2)c(OC)n1 (centres undefined) | . | . | . | . | . | .
Cc1cc[n+](CC(=O)Nc2cc(C(F)(F)F)ccc2Cl)cc1 | . | . | . | 23µM | -192 | .
CC(C)(C)[C@H]1C=C(C(=O)N2CCOCC2)O[C@@H](OCc2ccc(CO)cc2)C1 | . | . | . | . | -52 | .
Cc1nc(-n2nnc3ccccc32)c2c3c(sc2n1)CCCC3 | . | . | 13µM | ? | . | ?
CCNC(=O)c1ccc2nc(Cc3ccccc3)oc2c1 | / | . | . | / | / | .
CCOC(=O)C1=C(CSc2nc3c(cc2C#N)CN(C)CC3)OC(N)=C(C#N)C1c1ccc(Cl)cc1 (centres undefined) | ? | . | . | 26µM | . | .
COc1ccc(NC(=O)CSc2ccc3nc(-c4ccccc4)cn3n2)c(OC)c1 | / | . | . | / | / | ?
CN1CCN(CCOc2cccc(Cl)c2)CC1 | . | . | . | . | ? | .
Cn1c(-c2c(N)n(C3CCCC3)c3nc4ccccc4nc23)nc2ccccc21 | 12µM | . | 21µM | 5.2µM | . | 16µM
O=C(NC1CCN(CCc2c[nH]c3ccccc23)CC1)c1ccccc1 | . | . | . | . | -103 | .
COCCn1c(C)cc(C2=NNC(=Nc3ccc(OC)cc3)SC2)c1C | . | . | ? | ? | . | .
C=C(C)C1CC=C(C)CC1 (centres undefined) | . | . | / | . | / | /
Cc1ccc(S(=O)(=O)Oc2ccccc2N2C(=O)C3CC=CCC3C2=O)cc1 (centres undefined) | . | . | 8.2µM | . | . | .
COc1cc(CN(C)C)cc(C=O)c1O | . | . | . | ? | . | .
CC1(C)CC(=O)c2cc(C(=O)Nc3ccccc3Cl)c(=O)n(-c3ccc(Cl)cc3)c2C1 | / | . | . | / | / | .
N#C/C(=N\Nc1ccc(Cl)c(Cl)c1)C(=O)C1CC1 | . | . | ? | ? | . | 16µM
COc1ccc(CNCc2cc3c(C(C)(C)C)nn(-c4ccccc4)c3[nH]c2=O)cc1 | . | . | ? | . | . | .
Cc1cc([N+](=O)[O-])nn1CC(=O)N/N=C/c1ccccc1O | ? | . | . | . | . | .
C1=CC2CC1CC2CN1CCN(c2ccccc2)CC1 (centres undefined) | . | . | . | ? | -54 | .
COc1ccc(/C=N/NC(=O)C[n+]2ccccc2)c(OC)c1OC | . | . | . | . | -51 | .
NS(=O)(=O)c1cccc(NC(=S)NC(=O)C23CC4CC(CC(C4)C2)C3)c1 | . | . | 18µM | ? | . | .
COc1ccc(CNC(=O)CSCc2ccc(C)cc2)c(OC)c1 | / | . | / | / | / | /
CC(=O)Nc1ccc(SCC(=O)N(C)C2CCS(=O)(=O)C2)cc1 (centres undefined) | .[1.84 µM] | . | . | . | -59.2 | .
O=C(NCCN1CCN(c2ccccc2)CC1)C1CCN(S(=O)(=O)c2cccc3nonc23)CC1 | . | 41 | ? | . | . | .
CCC1CCCCN1C(=O)c1ccc([N+](=O)[O-])o1 (centres undefined) | . | . | . | 18.4µM | . | .
CC(=O)c1cc(-c2ccccc2)n(CCC(=O)Nc2ccc(C(C)C)cc2)c1C | / | . | ? | / | / | ?
COc1ccc(S(=O)(=O)/N=C2/NC(=O)/C(=C/c3ccco3)S2)cc1 | . | . | . | . | . | .
